Data taken from PubChem BioAssay (Tox21).
“And” between values parts separate entries of the source, which are not always exact repeats. Equal entries are not always repeated. Results filed as inconclusive are left out. Where a call stands in place of a potency, no number is given. More than one record can exist for a structure, and the calls need not agree. The source made the active and inactive calls. Calls come from the whole dose curve; as a rule, active = well fitted cell-killing curve with a large enough effect in the repeat runs; inconclusive = weak or mixed curves; inactive = no such curve, though single readings can be large or run the other way.

test: qHTS assay to identify small molecule antagonists of the peroxisome proliferator-activated receptor delta (PPARd) signaling pathway - cell viability counter screen (AID 743213); settings: PPARd-bla HEK293H viability, CellTiter-Glo luminescence, 17 h; series mostly up to 62 µM; note: nearly all actives have a fitted effect of over 50% in size
Description: U.S. Tox21 Program National Center for Advancing Translational Sciences [NCATS] NIH Chemical Genomics Center [NCGC] U.S. Environmental Protection Agency [EPA] National Institutes of Environmental Health Sciences [NIEHS] National Toxicology Program [NTP] U.S. Food and Drug Administration [FDA] Tox21 Assay Overview: The peroxisome proliferator-activated receptors (PPARs) are lipid-activated transcription factors of the nuclear receptor superfamily with three distinct subtypes namely PPAR alpha, PPAR delta (PPARd) and PPAR gamma. All these subtypes heterodimerizes with Retinoid X receptor (RXR) and have different physiological functions. […] To identify the compounds that inhibit PPAR-delta signaling, GeneBLAzer PPAR delta UAS-bla HEK293H cell line (Invitrogen, Carlsbad, CA, USA) containing a beta-lactamase reporter gene under the control of an Upstream Activator Sequence (UAS) was used to screen the Tox21 compound library. The cytotoxicity of the Tox21 compound library against the PPARd-bla cell line was tested in parallel by measuring the cell viability using CellTiter-Glo assay (Promega, Madison, WI) in the same wells.
Tox21 Assay Protocol Summary: PPARd-bla cells were dispensed at 3000 cells/5uL/well in 1536-well black wall/clear bottom plates using a Multidrop Combi (Thermo Fisher Scientific, Waltham, MA) dispenser. After the assay plates were incubated at 37 C and 5% CO2 for 5 h, 23 nL of compounds dissolved in DMSO, positive controls or DMSO only was transferred to the assay plate by a Pintool station (Kalypsys, San Diego, CA), followed by addition of 1ul L165041 (300 nM, final concentration in the wells). The assay plates were incubated at 37 C for 17 h, and then 1 uL of LiveBLAzerTM B/G FRET substrate was added using a Bioraptr Flying Reagent Dispenser (FRD) workstation (Beckman Coulter, Indianapolis, IN, USA). The assay plates were incubated at room temperature for 2 h and fluorescence intensity was measured by an Envision plate reader (PerkinElmer, Shelton, CT). For cell viability readout that measures cytotoxicity, 3 ul/well of CellTiter-Glo reagent was added into the assay plates using a Bioraptr FRD. After 30 min incubation at room temperature, the luminescence intensity in the plates was measured using a ViewLux plate reader (PerkinElmer).
Potency is the fitted concentration of half-maximal effect.

Structure (SMILES) | Potency | viability change, negative = cytotoxic
CCCCOCCOC(=O)c1ccccc1C(=O)OCCOCCCC | 42.7 µM (active) and inactive | –
CC(C)CCCCCCc1ccc(O)cc1 | 39.6 µM (active) and 43.6 µM (active) | –
Cc1ccc(-c2cc(C(F)(F)F)nn2-c2ccc(S(N)(=O)=O)cc2)cc1 | inactive | –
CCN1CCCC1CNC(=O)c1cc(S(=O)(=O)CC)c(N)cc1OC (stereo not given) | inactive | –
CCc1ccc(C(c2ccc(CC)cc2)C(Cl)Cl)cc1 | inactive | –
C=CC(=O)OCCCCCCOC(=O)C=C | inactive | –
CC[C@]1(O)C[C@@H]2CN(CCc3c([nH]c4ccccc34)[C@@](C(=O)OC)(c3cc4c(cc3OC)N(C)[C@H]3[C@@](O)(C(=O)OC)[C@H](OC(C)=O)[C@]5(CC)C=CCN6CC[C@]43[C@@H]65)C2)C1 | inactive | –
CCCCC/C=C/CC1CC(=O)OC1=O (stereo not given) | inactive | –
COC(=O)/C=C/c1ccccc1 | inactive | –
CCCCCCCCCCCC[N+](C)(C)C | 54.9 µM (active) and 15.5 µM (active) | –
CC(C(O)c1ccc(O)cc1)N1CCC(Cc2ccccc2)CC1 (stereo not given) | inactive | –
CN(C)c1ccc2nc3ccc(=[N+](C)C)cc-3sc2c1 | 49 µM (active) and inactive | –
O=C(O[C@@H]1Cc2c(O)cc(O)cc2O[C@@H]1c1cc(O)c(O)c(O)c1)c1cc(O)c(O)c(O)c1 | inactive | –
COC(=O)c1cccc(C(=O)OC)c1 | inactive | –
CC[C@@H](N)CO | inactive | –
c1ccc2cc3c(ccc4ccccc43)cc2c1 | inactive | –
CCOC(=O)C(C)C(C)=O (stereo not given) | inactive | –
COc1ccc(CCN(C)CCCC(C#N)(c2ccc(OC)c(OC)c2)C(C)C)cc1OC (stereo not given) | inactive | –
N[C@@H]1CONC1=O | inactive | –
CCCCCCCCCCCCc1ccccc1O | 24.2 µM (active) and 21.9 µM (active) | –

Structure (SMILES) | Potency | viability change, negative = cytotoxic
NC(Cc1ccc(Cl)cc1)C(=O)O (stereo not given) | – | 1.71% [at 0.575 µM] (inactive)
O=C(O)c1cccc(C(=O)O)c1 | inactive | –
CCC[C@H](N[C@@H](C)C(=O)N1[C@H](C(=O)O)C[C@@H]2CCCC[C@@H]21)C(=O)OCC | inactive | –
CCCCCCCCCCCCCCCCCl | inactive | –
OCCOCCN1CCN(C(c2ccccc2)c2ccc(Cl)cc2)CC1 (stereo not given) | 43.1 µM (active) | –
O=Nc1ccc(Nc2ccccc2)cc1 | 49 µM (active) | –
CC1=C(C=O)C(C)(C)CC=C1 | inactive | –
Cc1cc(Cc2cc(C)cc(C(C)(C)C)c2O)c(O)c(C(C)(C)C)c1 | 13.9 µM (active) and 15.5 µM (active) | –
Clc1ccc2c(c1)C(N1CCNCC1)=Nc1ccccc1O2 | 2.19 µM (active) and inactive | –
Oc1ccc(Cl)cc1Cc1cc(Cl)ccc1O | 25 µM (active) | –
CCN(CC)CCOc1ccc(/C(=C(\Cl)c2ccccc2)c2ccccc2)cc1 | 39.7 µM (active) | –
CCC(=O)/C=C/C1C(C)=CCCC1(C)C (stereo not given) | inactive | –
C#CC(C)(CC)OC(=O)c1ccccc1C(=O)O (stereo not given) | inactive | –
OCCN1CCNCC1 | inactive | –
c1cc(C(c2ccc(OCC3CO3)cc2)C(c2ccc(OCC3CO3)cc2)c2ccc(OCC3CO3)cc2)ccc1OCC1CO1 (stereo not given) | inactive | –
CCCCCCCCCCCCCC[P+](CCCC)(CCCC)CCCC | 7.72 µM (active) and 11 µM (active) | –
CCOc1ccccc1C(N)=O | inactive | –
c1ccc2c(c1)CCCC2C1=NCCN1 (stereo not given) | inactive | –
CC(C)(O)CCC(C)(C)O | inactive | –
CC(C)(C)NC(=O)[C@@H]1CN(Cc2cccnc2)CCN1C[C@@H](O)C[C@@H](Cc1ccccc1)C(=O)N[C@H]1c2ccccc2C[C@H]1O | inactive | –
